Where “and” joins values, the source holds several entries; their conditions need not be identical. Equal values may be shown once. The source holds several records for some structures; these can differ, active in one and inactive in another. Calls of active or inactive are those of the source. How the source made its calls: active means hit-call score of the fitted dose curve at least 0.9, where 1 is the maximum; inactive means score below 0.9.
Tests used:
[1] = ATG_E_Box_CIS: Attagene CIS-FACTORIAL HepG2 Assay for human Enhancer Box (E-box) (AID 2282936); settings: HepG2 E-box cis-reporter transcription, actives raise or lower the signal
Method in brief: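 HepG2 cells transiently transfected with multiplexed cis-element reporter units, dosed 24 h; reporter mRNA quantified by RT-PCR, 6-FAM labelling, HpaI digestion and capillary electrophoresis. E-box (USF1) signal fitted bidirectionally vs DMSO.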

[2] = ATG_M_61_CIS: Attagene CIS-FACTORIAL HepG2 Assay for M61 Transcription Factor (Internal Marker) (AID 2282937); settings: HepG2 Attagene CIS-FACTORIAL M61 internal marker reporter; actives raise or lower the signal
Method in brief: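 Readout: fluorescent reporter mRNA fragments resolved by capillary electrophoresis after RT-PCR. Transiently transfected human HepG2 cells carried MRTU constructs reporting endogenous TF activity; 24 h chemical exposure; gain or loss of signal fitted relative to DMSO.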

[3] = ATG_EGR_CIS: Attagene CIS-FACTORIAL HepG2 Assay for human Early Growth Response 1 (EGR1) (AID 2282938); settings: HepG2 Attagene CIS-FACTORIAL EGR reporter mRNA; actives raise or lower the signal
Method in brief: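 Read-out: fluorescent reporter-mRNA fragments resolved by capillary electrophoresis after RT-PCR, 24 h post-dose in transiently transfected HepG2. Endogenous transcription-factor activity reported via cis-element-regulated reporter units; gain or loss fitted relative to DMSO.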

[4] = ATG_M_19_CIS: Attagene CIS-FACTORIAL HepG2 Assay for M19 Transcription Factor (Internal Marker) (AID 2282939); settings: HepG2 Attagene CIS-FACTORIAL M19 internal marker reporter; actives raise or lower the signal
Method in brief: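 Chemical-treated HepG2 (24 h) with MRTU constructs; reporter transcripts detected by fluorescent RT-PCR fragment analysis on capillary electrophoresis. Internal background marker, DMSO as baseline.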

[5] = ATG_Ets_CIS: Attagene CIS-FACTORIAL HepG2 Assay for human Erythroblast Transformation Specific (ETS) (AID 2282941); settings: HepG2 ETS cis-reporter transcription, actives raise or lower the signal
Method in brief: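 HepG2 cells transfected with multiple cis-regulated reporter units measuring endogenous ETS-driven transcription, 24 h after dosing. Reporter mRNA quantified by RT-PCR with capillary electrophoresis; bidirectional fit relative to DMSO.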

[6] = biological target: Hepatocyte nuclear factor 3-beta (Homo sapiens) (UniProt Q9Y261); test: ATG_FoxA2_CIS: Attagene CIS-FACTORIAL HepG2 Assay for human Forkhead box A2 (FOXA2) (AID 2282942); settings: HepG2 cis-reporter transcription factor activity, 24 h; actives raise or lower the signal
Hepatocyte nuclear factor 3-beta (Homo sapiens), sequence (Q9Y261 whole entry, looked up): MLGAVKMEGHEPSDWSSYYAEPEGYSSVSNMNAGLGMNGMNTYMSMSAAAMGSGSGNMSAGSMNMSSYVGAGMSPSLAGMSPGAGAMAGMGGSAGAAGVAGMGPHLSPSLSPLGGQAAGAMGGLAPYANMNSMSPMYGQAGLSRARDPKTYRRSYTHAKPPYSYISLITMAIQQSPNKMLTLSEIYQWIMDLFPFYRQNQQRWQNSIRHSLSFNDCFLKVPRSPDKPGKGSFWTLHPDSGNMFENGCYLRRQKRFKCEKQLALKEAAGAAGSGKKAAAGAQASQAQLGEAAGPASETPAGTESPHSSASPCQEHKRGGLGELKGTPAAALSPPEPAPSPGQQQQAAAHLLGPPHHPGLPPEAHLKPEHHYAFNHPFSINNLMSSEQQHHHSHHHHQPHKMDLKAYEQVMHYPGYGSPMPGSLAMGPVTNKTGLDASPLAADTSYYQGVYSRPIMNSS
Method in brief: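 Readout: fluorescent reporter transcripts resolved by capillary electrophoresis after RT-PCR. Transiently transfected HepG2, 24 h compound exposure, endogenous TF activity at cis promoter elements. Gain or loss of signal fitted relative to DMSO.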

[7] = ATG_FoxO_CIS: Attagene CIS-FACTORIAL HepG2 Assay for human Forkhead box O (FoxO) (AID 2282943); settings: HepG2 Attagene cis-reporter, FoxO element, mRNA; actives raise or lower the signal
Method in brief: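 Transfected HepG2 reporter cells exposed to test chemical for 24 h; reporter RNA measured by reverse transcription, PCR and fluorescent capillary electrophoresis; curves fitted for increases and decreases against DMSO.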

[8] = ATG_GLI_CIS: Attagene CIS-FACTORIAL HepG2 Assay for human Zinc Finger Protein GLI1 (AID 2282945); settings: HepG2, Attagene cis-factorial reporter mRNA, GLI element; actives raise or lower the signal
Method in brief: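 Transiently transfected HepG2 cells report endogenous transcription factor activity via cis-element-driven reporter units. After 24 h compound exposure, reporter mRNA was measured by RT-PCR with capillary electrophoresis; bidirectional fitting against DMSO baseline.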

[9] = ATG_GATA_CIS: Attagene CIS-FACTORIAL HepG2 Assay for human GATA Binding Protein (AID 2282944); settings: HepG2 GATA cis-element reporter, Attagene multiplex mRNA; actives raise or lower the signal
Method in brief: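 Transfected cis-reporter HepG2 cells were treated with chemicals for 24 hours. Total RNA was then converted to cDNA, amplified with reporter-specific primers and analysed by fluorescent capillary electrophoresis, using DMSO-treated wells as baseline.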

[10] = ATG_ERE_CIS: Attagene CIS-FACTORIAL HepG2 Assay for Estrogen Response Element (ERE) (AID 2282940); settings: HepG2 ERE cis-reporter, Attagene RNA transcript; actives raise or lower the signal
Method in brief: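 Human liver cells (HepG2) bearing transiently transfected, promoter-regulated reporter units were exposed 24 h. Reporter mRNA induction was detected by capillary electrophoresis of labelled RT-PCR products and fitted bidirectionally to DMSO.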

Measured: AC50

CC(O)CCO (stereo unspecified)
not listed: [9] | [10]
inactive: all other assays above

CCN(CC)N=O
not listed: [9] | [10]
inactive: all other assays above

C1=Cc2cccc3cccc1c23
not listed: [10]
inactive: all other assays above

O=P(OCCCl)(OCCCl)OCCCl
not listed: [9] | [10]
inactive: all other assays above

CN(C)c1ccccc1
not listed: [9] | [10]
inactive: all other assays above

Clc1ccccc1Cl
not listed: [10]
inactive: all other assays above

O=C1CCCO1
not listed: [9] | [10]
inactive: all other assays above

[As]#[In]
not listed: [10]
inactive: all other assays above

CCCCCOC(=O)c1ccccc1C(=O)OCCCCC
not listed: [7] | [9]
inactive: all other assays above

CNC(=O)Oc1cccc2c1OC(C)(C)C2
not listed: [9]
inactive: all other assays above

O=C(Nc1ccccc1)c1ccccc1I
active: [10] 30.3 µM
not listed: [7] | [9]
inactive: all other assays above

OCCCBr
inactive: all assays above

CCCCCCCCCCCCCN1CC(C)OC(C)C1 (stereo unspecified)
not listed: [7] | [9]
inactive: all other assays above

CCNS(=O)(=O)C(F)(F)C(F)(F)C(F)(F)C(F)(F)C(F)(F)C(F)(F)C(F)(F)C(F)(F)F
inactive: [1] | [2] | [3] | [4] | [5] | [6] | [9] | [8]
active: [3] 96.5 µM | [9] 138 µM | [8] 96.5 µM

COC(=O)Nc1nc2ccccc2[nH]1
not listed: [10]
inactive: all other assays above

Cc1ccc([N+](=O)[O-])cc1
not listed: [7]
inactive: all other assays above

CC(C)COC(=O)c1ccccc1C(=O)OCC(C)C
active: [1] 100 µM | [3] 73.4 µM | [10] 39.6 µM
inactive: all other assays above

Nc1ccc(Oc2ccc(N)cc2)cc1
not listed: [10]
inactive: all other assays above

CC(C)N(Cc1ccccc1)C(=O)C(C)(C)C
not listed: [10]
inactive: all other assays above

Clc1ccc(C(c2ccc(Cl)cc2)C(Cl)Cl)cc1
inactive: [1] | [2] | [4] | [6]
active: [3] 45.1 µM | [10] 19.3 µM | [5] 53.8 µM | [8] 45.9 µM

CCC[CH2][Sn]([Cl])([CH2]CCC)[CH2]CCC
active: [1] 0.627 µM | [3] 0.659 µM
not listed: [7] | [9]
inactive: all other assays above

C[C@]12C=CC3=C4CCC(=O)C=C4CC[C@H]3[C@@H]1CC[C@@H]2O
inactive: [1] | [2] | [3] | [4] | [5] | [6] | [9] | [8]
active: [3] 25.3 µM | [5] 31.8 µM and 30 µM

ClC1=C(Cl)C2(Cl)C3C(Cl)C=CC3C1(Cl)C2(Cl)Cl (stereo unspecified)
active: [3] 132 µM | [10] 24.4 µM
not listed: [7] | [9]
inactive: all other assays above

COc1cc(C=O)cc2c1[C@H](COC(N)=O)[C@]1(OC(C)=O)ON2C[C@H]2[C@@H]1N2C(C)=O
inactive: [2] | [3] | [8]
active: [1] 0.1 µM | [4] 33.4 µM | [10] 51 µM | [5] 12.4 µM | [6] 62.3 µM | [9] 10.8 µM

CCCCCCCCn1sccc1=O
active: [3] 18.2 µM | [5] 14.8 µM | [8] 16.9 µM
not listed: [7] | [9]
inactive: all other assays above

OCCOCCO
inactive: all assays above

O=[N+]([O-])C(Br)(CO)CO
active: [3] 100 µM | [8] 169 µM
inactive: all other assays above

CO[C@@H]1[C@H](OC(=O)NC(=O)CCl)CC[C@]2(CO2)[C@H]1[C@@]1(C)O[C@@H]1CC=C(C)C
active: [5] 47.8 µM
not listed: [1]
inactive: all other assays above

[O-][Cl+]O
not listed: [1] | [9]
inactive: all other assays above

C[N+](C)(C)CC1CO1 (stereo unspecified)
not listed: [1] | [9]
inactive: all other assays above

N#CC(Br)Br
active: [10] 76.7 µM
not listed: [1] | [7] | [9]
inactive: all other assays above

CCCCOC(=O)c1ccccc1C(=O)OCc1ccccc1
not listed: [7] | [9] | [10]
inactive: all other assays above

ClC1=C(Cl)[C@]2(Cl)[C@H]3[C@H]([C@@H]4C=C[C@H]3C4)[C@@]1(Cl)C2(Cl)Cl
active: [3] 33.4 µM | [10] 16.1 µM
not listed: [1]
inactive: all other assays above

Clc1ccc(C(c2ccc(Cl)cc2)C(Cl)(Cl)Cl)cc1
not listed: [7] | [10]
inactive: all other assays above

CC(C)(OOC(C)(C)c1ccccc1)c1ccccc1
active: [3] 61.9 µM | [5] 100 µM | [8] 59.1 µM
not listed: [7] | [10]
inactive: all other assays above

CCCCC(CC)COC(=O)c1ccc(C(=O)OCC(CC)CCCC)c(C(=O)OCC(CC)CCCC)c1 (stereo unspecified)
not listed: [7] | [9] | [10]
inactive: all other assays above

Nc1ccc([N+](=O)[O-])cc1
not listed: [9] | [10]
inactive: all other assays above

CCOc1cccc(C2(N3CCN(c4ccccc4)CC3)CCC(C)CC2)c1 (stereo unspecified)
not listed: [1]
inactive: all other assays above

Source: PubChem BioAssay (EPA / NIEHS)
